Most compounds without a hit are left out; they make up all but 19% or so of the library.
HepG2 viability – qHTS for Inhibitors of TGF-b: Cytotox Counterscreen; HepG2 CAGA-GFP viability, ATP luminescence, 18 h; Potency, µM (doses to about 46.1 µM), most hits filed as cytotoxic; hit rate 0.76% among 410,000
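HepG2 CAGA-GFP cells (1000/well, DMEM with 1% FBS) received compound, then TGF-beta at 500 pg/mL final, and were incubated 18 hours at 37 degrees C. Viability was read by CellTiter-Glo luminescence. Media-only wells were set as complete cell-killing and DMSO as no toxicity.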
IL-1B inflam inh – qHTS for Inhibitors of Inflammasome Signaling: IL-1-beta AlphaLISA Primary Screen; hit rate 4.7% among 360,000; THP-1 LPS/ATP IL-1B secretion, AlphaLISA, 16 h; active compounds read low; AID 743279, 2014; activity change, % at 57.5 µM; in the data active = activity change below about -50%; inconclusive = mostly about -30% to -49%
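THP-1 cells pretreated 1 hr with compounds (up to 57.5 uM final), then stimulated with LPS (250 ng/mL final) plus ATP (1.25 mM final); secreted IL-1B measured by AlphaLISA after 16 hr, decreased signal indicating inhibition.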
TDP1 block – qHTS Assay for Inhibitors of Tyrosyl-DNA Phosphodiesterase (TDP1). hit rate 0.28% among 350,000. Potency, µM (highest dose often 130 µM), most hits filed as inhibitors. recombinant TDP1, AlphaScreen DNA substrate cleavage. Tyrosyl-DNA phosphodiesterase 1 (Homo sapiens), Q9NUW8; also: nearly all actives have a fitted effect of over 40% in size
Target sequence (Q9NUW8 whole entry, looked up): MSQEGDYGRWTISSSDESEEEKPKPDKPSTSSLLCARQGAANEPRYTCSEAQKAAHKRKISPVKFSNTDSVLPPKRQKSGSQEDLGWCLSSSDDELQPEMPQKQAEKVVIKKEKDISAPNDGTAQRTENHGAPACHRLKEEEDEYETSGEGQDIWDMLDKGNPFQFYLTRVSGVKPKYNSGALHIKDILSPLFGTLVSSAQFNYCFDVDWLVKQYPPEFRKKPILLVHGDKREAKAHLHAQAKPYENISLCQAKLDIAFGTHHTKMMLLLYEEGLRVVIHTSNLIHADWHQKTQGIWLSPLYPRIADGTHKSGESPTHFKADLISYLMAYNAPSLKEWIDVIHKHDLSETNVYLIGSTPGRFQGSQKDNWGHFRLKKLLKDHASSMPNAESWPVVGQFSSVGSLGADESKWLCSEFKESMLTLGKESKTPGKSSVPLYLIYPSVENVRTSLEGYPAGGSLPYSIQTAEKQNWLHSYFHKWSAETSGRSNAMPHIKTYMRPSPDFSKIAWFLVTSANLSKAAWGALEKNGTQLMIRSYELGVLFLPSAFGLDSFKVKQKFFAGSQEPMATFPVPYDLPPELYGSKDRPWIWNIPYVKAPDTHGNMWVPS
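Steps: enzyme plus compound, 15 min RT; add biotin/phosphotyrosine-FITC oligonucleotide (15 nM final), react 5 min; add donor/acceptor beads (10 ug/ml final), 10 min; read AlphaScreen. Tdp1 at 1 nM final.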
TDP1 cell CPT – qHTS for Inhibitors of human tyrosyl-DNA phosphodiesterase 1 (TDP1): qHTS in cells in presence of CPT | chicken DT40 Tdp1-/-;hTDP1 cells + 20 nM CPT, ATP luminescence, 48 h | Potency, µM (doses to about 46.2 µM), hits mostly inhibitors | hit rate 12% among 420,000; also: nearly all actives have a fitted effect of over 55% in size
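Chicken DT40 Tdp1-/- cells complemented with human TDP1, 400 cells/well, exposed to compounds plus 20 nM camptothecin for at least 48 h at 37 C; viability read as ATP content by CellTiter-Glo luminescence.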
TGFb inhibitor – qHTS for Inhibitors of TGF-b; HepG2 CAGA-GFP TGF-b/SMAD3 reporter, GFP fluorescence, 18 h; TGF-beta stimulated, 500 pg/mL final; Potency, µM (series often up to 46.1 µM), actives largely listed as inhibitors; hit rate 1.2% among 410,000; AID 588855, 2011; also: nearly all actives have a fitted effect of over 65% in size
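HEPG2 CAGA-GFP cells (1000/well, DMEM with 1% FBS) were pre-incubated 2 h at 37 degrees C, given compound by pin tool, then stimulated with TGF-beta at 500 pg/mL final for 18 h before per-cell GFP fluorescence imaging.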
DT40 TDP1 no CPT – qHTS for Inhibitors of human tyrosyl-DNA phosphodiesterase 1 (TDP1): qHTS in cells in absence of CPT; DT40 Tdp1-/- hTDP1 cells, no CPT, ATP luminescence, 48 h; Potency, µM (doses to about 46.2 µM), hits mostly inhibitors; hit rate 15% among 420,000; also: nearly all actives have a fitted effect of over 55% in size
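DT40 Tdp1-/-;hTDP1 cells, no CPT (DMSO vehicle only), 400 cells/well; compounds pin-transferred; ≥48 hr, 37 °C; CellTiter-Glo 30 min RT dark, luminescence read.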
Of the large screens only hits and unclear results are named; the others gave an inactive call. Unless noted, calls follow the shape of the dose curve; as a rule, active = well fitted curve in the direction sought with a large enough effect; inconclusive = small, poorly fitted or top-dose-only effect, or another doubt; inactive = no such curve, though single readings can be large; an effect the other way counts as inactive or inconclusive.

Cc1cc(F)ccc1C(O)c1ncc(-c2cccc(OCc3ccccc3)c2)[nH]1 (centres undefined)	TDP1 cell CPT inconclusive, TGFb inhibitor inconclusive, DT40 TDP1 no CPT 16.4µM (no result: TDP1 block)
COCCn1nnnc1C(c1ccc(OC)cc1OC)N1CCN(c2ccccc2)CC1 (centres undefined)	none
COc1ccc(NC(=O)c2c(-c3ccc(C)cc3)nnc3ccccc23)cc1OC	none (no result: IL-1B inflam inh)
C=CC[C@H](CC(=O)NCCO)C(=O)N[C@@H](C)COC(=O)[C@@H](CC=C)CC(=O)OC(C)(C)C	none
COc1ccc(S(=O)(=O)N(CCc2ccccc2)CC(=O)Nc2cc(C)cc(C)c2)cc1OC	TDP1 cell CPT inconclusive, DT40 TDP1 no CPT inconclusive (no result: IL-1B inflam inh)
COc1ccccc1/C=C/C(=O)NC(=S)N1CCN(C)CC1	none
Nc1nc2c(ncn2CCC(CO)CO)c(=O)[nH]1	TDP1 cell CPT 0.67µM, DT40 TDP1 no CPT 1.7µM (no result: HepG2 viability, IL-1B inflam inh, TDP1 block, TGFb inhibitor)
Cc1ccc2c(CC(=O)N(Cc3ccc(N(C)C)cc3)Cc3ccco3)coc2c1C	TDP1 cell CPT 16µM, TGFb inhibitor inconclusive, DT40 TDP1 no CPT 18µM (no result: IL-1B inflam inh)
C=CC(n1cncn1)C(O)(c1ccccc1)c1ccccc1 (centres undefined)	none
CC(=O)Nc1ccc(/C=C(\C#N)C(=O)NCc2ccccc2)cc1	IL-1B inflam inh -67.8, DT40 TDP1 no CPT inconclusive
COc1ccc(C(=O)NNC(=S)NC(=O)c2ccco2)cc1	TDP1 cell CPT 5.2µM, DT40 TDP1 no CPT 8.2µM
COc1ccc(CCNC(=O)c2cc(Nc3cc(C)cc(C)c3)nc3ccccc23)cc1OC	TDP1 cell CPT 8.2µM, TGFb inhibitor inconclusive, DT40 TDP1 no CPT 8.2µM (no result: IL-1B inflam inh)
CCOC(=O)/C(=C\c1ccc([N+](=O)[O-])o1)NC(=O)c1ccccc1	HepG2 viability 11µM, TDP1 cell CPT 23µM, TGFb inhibitor inconclusive, DT40 TDP1 no CPT 18µM
COc1ccc(N(C(=O)c2ccc(Cl)cc2)S(=O)(=O)c2ccc(C)cc2)cc1	TDP1 cell CPT inconclusive, DT40 TDP1 no CPT 23µM (no result: IL-1B inflam inh)
Cc1nc2c3ccccc3nc(NNC(=O)CCC(=O)N3CCN(c4cccc(C(F)(F)F)c4)CC3)n2n1	TDP1 cell CPT 21µM, TGFb inhibitor inconclusive, DT40 TDP1 no CPT 23µM (no result: IL-1B inflam inh)
CCc1ccc(NC(=O)CSc2nc3ccccc3nc2Cc2ccccc2OC)cc1	DT40 TDP1 no CPT inconclusive (no result: IL-1B inflam inh)
Cc1ccc(-c2csc(NC(=O)CSc3nc4ccccc4[nH]3)n2)cc1	TDP1 cell CPT 21µM, TGFb inhibitor inconclusive, DT40 TDP1 no CPT 23µM
CCOC(=O)N1CCC(NC(=O)CC2C(=O)NCCN2Cc2ccccc2)CC1 (centres undefined)	TGFb inhibitor inconclusive
O=C(c1ccc(C(F)(F)F)cc1)C1CCCN(C(=O)CCc2ccncc2)C1 (centres undefined)	TDP1 cell CPT 8.2µM, TGFb inhibitor inconclusive, DT40 TDP1 no CPT 6.51µM
Cn1cccc1Cc1nnc(SCC(=O)Nc2cccc(F)c2)n1CCc1ccccc1	TDP1 cell CPT 23.1µM, DT40 TDP1 no CPT inconclusive
COCCc1nn2c(=O)cc(COC(=O)COc3ccc(F)cc3)nc2s1	none (no result: IL-1B inflam inh)
CN(C[C@@H](CC1CCCCC1)N(C[C@H](Cc1ccccc1)N(CCc1ccccc1)N=O)N=O)N=O	TDP1 cell CPT 23µM, DT40 TDP1 no CPT inconclusive
Cn1cc(C(=O)NCCc2ccc(Cl)cc2)c(=O)c2cc(S(=O)(=O)N3CCCCC3)ccc21	none (no result: IL-1B inflam inh)
CN(C)c1ccc(/C=C2\C(Cl)=Cc3ccccc32)cc1	TDP1 cell CPT inconclusive, DT40 TDP1 no CPT inconclusive (no result: IL-1B inflam inh, TDP1 block)
CCOC(=O)c1ccc(NC(=O)C(Cc2ccccc2)N2Cc3ccccc3C2=O)cc1 (centres undefined)	TDP1 cell CPT inconclusive, TGFb inhibitor inconclusive, DT40 TDP1 no CPT inconclusive (no result: IL-1B inflam inh)
O=C(NCCCCCCNC(=O)c1cccs1)c1cccs1	DT40 TDP1 no CPT inconclusive

Screens as filed in PubChem BioAssay.
